PfM18AAP inh = PfM18AAP enzyme inhibition | recombinant PfM18AAP, H-Glu-NHMec fluorogenic cleavage | inhibition, % at 7.35 µM | hit rate 1.2% among 290,000 | AID 1822;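 active = inhibition above the campaign mean inhibition over all tested compounds plus 3 SD, cut at about 28% in these data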
ALR H2O2 inh = human ALR oxidase inhibition via reduced H2O2; P55789; purified ALR, DTT oxidation, H2O2 HRP-luminol luminescence; inhibition, % (concentration not given with the values); hit rate 3.8% among 290,000; AID 485317;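 active = mean replicate inhibition above about 79%, with every replicate also reaching it, limit read from the data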
Target sequence (P55789 whole entry, looked up): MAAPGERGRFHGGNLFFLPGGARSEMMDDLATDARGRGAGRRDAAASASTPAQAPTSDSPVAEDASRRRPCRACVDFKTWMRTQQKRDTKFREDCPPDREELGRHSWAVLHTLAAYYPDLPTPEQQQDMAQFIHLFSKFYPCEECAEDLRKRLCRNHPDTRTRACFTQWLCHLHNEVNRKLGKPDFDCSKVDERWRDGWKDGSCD
PfG6PD inh = PfG6PD (Plasmodium falciparum) enzyme inhibition; hit rate 0.78% among 350,000; inhibition, % at 20 µM; PfGluPho enzyme, NADPH resazurin-diaphorase fluorescence;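 active = inhibition reaching at least a set limit at 20 µM in the primary screen, cut at about 59% in these data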
PHOSPHO1 block = inhibitors of human PHOSPHO1 phosphatase | Q8TCT1 | recombinant PHOSPHO1, absorbance phosphatase assay | inhibition, % at 13.3 µM | hit rate 1.1% among 290,000 | AID 1565; in the data active = inhibition above about 60%
Cardio protect = modulators protecting cardiomyocytes from myocardial damage; H9c2 cardiomyocytes, H2O2 injury protection, ATPLite, 2 h; protection from H2O2 cell death, % at 20 µM; hit rate 0.63% among 360,000; AID 588492;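 active = compounds giving at least 50% protection of heart cells from peroxide-induced death in the single-dose screen, raw or plate-pattern-corrected value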
Of the large screens only hits and unclear results are named; the others gave an inactive call. Sampled rows, rich in hits. Any-hit rate of the full collection: about 5.6%.

COc1ccc(N(C(=O)c2cccnc2)S(=O)(=O)c2cccs2)cc1	Cardio protect 54
CC(Oc1cc2oc(=O)c3c(c2cc1Cl)CCC3)C(=O)NCc1ccccn1 (configuration not stated)	none
CCn1c(=O)c(C(=O)CN(C)CC(=O)Nc2ccccc2Br)c(N)n(Cc2ccccc2)c1=O	none (no result: PfM18AAP inh, ALR H2O2 inh, PHOSPHO1 block)
Cc1sc(N)nc1C12CC3CC(CC(C3)C1)C2	none
COc1ccc(N=c2scc(C)n2CCCN2CCCC2=O)cc1	ALR H2O2 inh 100
Cc1ccc2[nH]c(=O)c(CN(CCCN3CCOCC3)C(=O)Nc3ccc(Cl)cc3)cc2c1	Cardio protect 50.2 (no result: ALR H2O2 inh)
O=C(O)c1cnn(-c2nc(-c3cccc(F)c3)cs2)c1C(F)(F)F	none
Cc1ccccc1CNC(=O)C(=O)NCCC1CCCCN1S(=O)(=O)c1ccccc1 (configuration not stated)	none (no result: PfM18AAP inh, PHOSPHO1 block)
S=c1[nH]nc(-c2cc(-c3ccco3)[nH]n2)n1-c1cccc2ccccc12	PHOSPHO1 block 94
c1ccc2oc(-c3ccc(Nc4nc(N5CCOCC5)nc(N5CCOCC5)n4)cc3)nc2c1	none (no result: PfM18AAP inh, ALR H2O2 inh, PHOSPHO1 block)
O=C(c1ccccn1)N1CCCC(N2CCN(c3ccc(F)cc3)CC2)C1 (configuration not stated)	ALR H2O2 inh 97
CCc1ccc(-c2cn3c(n2)SCC3)cc1	none
CCC(=O)N1CCN=C1SCc1cccc(C(F)(F)F)c1	ALR H2O2 inh 98.6
Cc1ccc(NC2CCCN(C(=O)c3ccoc3C)C2)cc1C (configuration not stated)	ALR H2O2 inh 98
CCn1c(C)nnc1SCC(=O)Nc1nccs1	none
CCN(CCCNS(=O)(=O)c1ccc2c(c1)CCN2C(C)=O)c1cccc(C)c1	ALR H2O2 inh 97
CCOc1ccccc1CNC(=O)CCNS(=O)(=O)c1ccc2[nH]c(=O)oc2c1	none
COc1ccc2[nH]c3c(=O)n(CCCCC(=O)N4CCC(C(N)=O)CC4)c(=S)[nH]c3c2c1	PHOSPHO1 block 103.5
CC(=O)NC1C(=O)N=C(SC(C)C(=O)Nc2cccc(Cl)c2)NC1=O (configuration not stated)	ALR H2O2 inh 98
N#C/C(=N\Nc1ccc(Br)cc1)C(=N)N1CCOCC1	ALR H2O2 inh 98.3
Cc1ccc(-c2nc3ncccn3c2Nc2ccc3c(c2)OCCO3)o1	ALR H2O2 inh 99
C=CCN=c1scc(-c2ccccc2)n1/N=C/c1ccccn1	none
O=C(CSc1nnc(CNC(=O)c2c(F)cccc2F)o1)Nc1ccc2c(c1)OCO2	ALR H2O2 inh 98
CCN(CC)c1ccc(NC(=O)c2c(OC)cccc2OC)c(C)c1	ALR H2O2 inh 98.9
Cc1cc(C)c(S(=O)(=O)N2CCN(C(=O)C3COc4ccccc4O3)CC2)c(C)c1 (configuration not stated)	none (no result: PfM18AAP inh, PHOSPHO1 block)
Cc1ccc(C(=O)N2CCCC(Nc3ccc(F)c(F)c3)C2)cn1 (configuration not stated)	none
Nn1cc(-c2ccccc2)nc1SCC(=O)NCCN1C(=O)CSC1=O	PHOSPHO1 block 82
CNC(=O)CSc1nc(-c2ccccc2)c(-c2ccccc2)[nH]1	ALR H2O2 inh inconclusive
CC(=O)Nc1cccc(NC(=O)CSc2ccc(-c3ccccn3)nn2)c1	Cardio protect 67.4
O=C(CC(=O)N1CCOCC1)N1CCOCC1	none (no result: PfM18AAP inh, ALR H2O2 inh, PHOSPHO1 block)
C/C(=N\Nc1ccccn1)c1cccs1	ALR H2O2 inh 99.1
CCN(CC)CCn1c(SCC(=O)NCc2ccccc2)nc2c(sc3ccccc32)c1=O	ALR H2O2 inh 97
Nc1ccc(Oc2ccc3nc(-c4ccccc4)c(-c4ccccc4)nc3c2)cc1	none (no result: Cardio protect)
COCCN(Cc1ccccc1)C(=O)c1ccc(C(=O)c2ccccc2)cc1	none (no result: PfM18AAP inh, ALR H2O2 inh, PHOSPHO1 block)
O=C1C2CCCN2C(=O)N1CCCN1CCN(c2cccc(Br)c2)CC1 (configuration not stated)	ALR H2O2 inh 85
C=CCn1c(-c2cccnc2)n[nH]c1=S	none
Cc1cc(C2C(C#N)=C(N)SC(N)=C2C#N)c(C)s1	ALR H2O2 inh 99
CN(C)S(=O)(=O)c1ccc(N2CCCC2)c(C(=O)NNC(=O)COc2cccc(F)c2)c1	none (no result: PfM18AAP inh, ALR H2O2 inh, PHOSPHO1 block)
CCOc1ccccc1OCCC(=O)OCC(=O)Nc1c(C)nn(-c2ccccc2)c1C	none (no result: PfM18AAP inh, PHOSPHO1 block)
CC(C)CC1COC(=O)N1 (configuration not stated)	none
